From the supplement of paper PMC3334620
Over roughly 33,000 sequences, “E-score (-0.5 to 0.5)” has its median near -0.0014; the highest 2% begin near 0.25. This excerpt belongs to a sample that is enriched for the highest values.

biological target: T1, Cad1 (UniProt P24813); experiment: PBM E-score (8-mer binding enrichment) (E-score (-0.5 to 0.5)); higher = stronger / more preferred TF binding; conditions: protein concentration: 100 nM; construct: GST-full length
T1 sequence: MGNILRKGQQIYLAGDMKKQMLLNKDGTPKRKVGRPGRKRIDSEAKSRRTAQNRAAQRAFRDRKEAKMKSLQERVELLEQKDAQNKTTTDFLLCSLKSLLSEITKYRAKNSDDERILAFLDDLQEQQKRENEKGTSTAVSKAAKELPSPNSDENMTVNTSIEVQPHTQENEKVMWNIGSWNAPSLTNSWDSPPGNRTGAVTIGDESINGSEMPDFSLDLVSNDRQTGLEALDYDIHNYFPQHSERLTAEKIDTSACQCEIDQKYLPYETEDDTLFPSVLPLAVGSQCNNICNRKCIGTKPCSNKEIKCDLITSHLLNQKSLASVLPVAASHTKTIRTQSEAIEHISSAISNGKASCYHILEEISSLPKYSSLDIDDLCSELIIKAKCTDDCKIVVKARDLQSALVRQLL
Outline: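 Yeast transcription factors carrying a GST tag, as full-length proteins or DNA-binding domains, were produced by PURExpress in vitro transcription/translation. About 100-200 nM protein was applied to universal all-10-mer Agilent arrays, double-stranded by primer extension on fresh or once-stripped slides. Bound protein was detected with fluorescent anti-GST, and scans were normalised with masliner. The Universal PBM Analysis Suite gave each ungapped eight-base word, pooled with its reverse complement, an E-score, a modified Wilcoxon-Mann-Whitney statistic.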

| Sequence | PBM E-score |
| --- | --- |
| CTTATTAA | 0.42 |
| GCTTATCA | 0.0614 |
| AAGGCACA | -0.0665 |
| GAACTCGA | 0.0968 |
| GCGTTAGC | 0.0751 |
| AACTAATT | 0.217 |
| ACATAATA | 0.178 |
| GGCTATTA | 0.175 |
| CAACGCGC | 0.311 |
| GTTATAAA | 0.184 |
| CTTACAAA | 0.372 |
| TTCAAAAA | -0.0855 |
| AGACTTCG | -0.0445 |
| CCGATTGC | 0.25 |
| ACTCGAAA | -0.0505 |
| ATCCTTCA | -0.174 |
| ATTCGTTG | 0.258 |
| AATTATCC | 0.0534 |
| TGCGAAAA | 0.266 |
| AATTATCG | 0.247 |
| ATGACGAA | 0.145 |
| ATACTAAA | 0.231 |
| AGTCGCGC | 0.212 |
| AGAATACA | 0.0745 |
| CCCCGGAG | -0.2 |

| Sequence | PBM E-score |
| --- | --- |
| GAATATTC | 0.338 |
| ATGGTCGC | -0.127 |
| CAAGCACA | -0.0831 |
| GACCGATC | -0.128 |
| ACACCGCC | 0.0284 |
| CAAGACAG | -0.0259 |
| GCCTATAC | -0.214 |
| ATGATATA | -0.027 |
| AGCGCTTA | 0.336 |
| CTTTAATC | -0.00133 |
| CCGCGCTA | 0.263 |
| AGTTAGTC | -0.0819 |
| AACCTGCG | -0.142 |
| CCGTATTC | -0.0178 |
| CGTAGTAC | -0.00804 |
| CGAACAAG | 0.128 |
| GTTGCTTA | 0.261 |
| GGTGAAAC | -0.0742 |
| AGCTCACG | -0.0493 |
| CCTTATCA | 0.257 |
| GCTGACAC | 0.247 |
| GATACCCA | 0.122 |
| ATTAGATC | 0.03 |
| AATTTTAC | 0.282 |
| CGCAATCC | 0.248 |

| Sequence | PBM E-score |
| --- | --- |
| AGGCTACA | 0.00724 |
| GACGAAAC | 0.144 |
| ACCGCGGA | 0.207 |
| CATACTGA | 0.103 |
| ACCGATGG | -0.143 |
| AGACTCAG | 0.0244 |
| GCAACAGC | -0.076 |
| ATTTAACA | 0.193 |
| AGTAATTC | 0.23 |
| ATCAGTTA | 0.212 |
| GGCTCCAC | -0.182 |
| GGTCGCTA | -0.112 |
| AAGTTGGG | -0.0322 |
| ATAACAAT | 0.0624 |
| CCTAGCAC | -0.199 |
| GAGGTTCA | 0.0769 |
| CCGACCTC | -0.0414 |
| AAAGATAC | -0.051 |
| TGACCACA | -0.0368 |
| CATAAGCC | 0.0914 |
| GCGCGCGC | 0.417 |
| GCATAAGA | 0.108 |
| ATAGCTAG | -0.106 |
| CATTCAGG | -0.0709 |
| CTGCCGCA | -0.0367 |

| Sequence | PBM E-score |
| --- | --- |
| GGTCCGAA | 0.143 |
| CCTGACTC | -0.139 |
| ATAGACCG | -0.0498 |
| CCGTCGAC | -0.0671 |
| CATAACTC | -0.0187 |
| TTAATAAA | 0.389 |
| ATCCTAGA | -0.0558 |
| GTTGCAGA | -0.0187 |
| TTAGTAAA | 0.339 |
| GTGACTTA | 0.1 |
| ACACGCCC | -0.0578 |
| ATGAGTAC | 0.0206 |
| ACTGGGAA | -0.0452 |
| AACTTGAA | 0.109 |
| AATCTAGC | 0.08 |
| ATGATTAA | 0.32 |
| ATTTGTAG | 0.0654 |
| AACCAAGC | 0.03 |
| CACTGTAA | 0.00669 |
| ATCAGAAG | -0.0366 |
| CGTTCTGA | -0.16 |
| CGACAGTC | -0.12 |
| CGCGGATA | 0.258 |
| CCAAATAC | 0.013 |
| AACGAACA | 0.269 |

| Sequence | PBM E-score |
| --- | --- |
| CATTAATG | 0.198 |
| CCCGCGCG | 0.298 |
| ACGCTGAT | 0.166 |
| ATAATCAA | 0.157 |
| GGTAGCCA | -0.0237 |
| CCGGTCTC | -0.161 |
| CCTGACTA | 0.351 |
| CAATGATA | 0.0335 |
| GCATTTAA | 0.0157 |
| GCTATTAC | 0.098 |
| GCTTCACA | -0.0729 |
| AACGATAC | 0.0534 |
| CATATAAG | 0.00934 |
| AAAAGAAT | 0.257 |
| ACTGATTC | -0.0134 |
| CTCAATGC | -0.134 |
| GGTCGACC | 0.263 |
| GCGTCGAA | 0.116 |
| AATAGGGT | 0.0291 |
| CCAAAGGG | -0.0732 |
| GCGCGCGA | 0.265 |
| AAAATTTG | 0.196 |
| ATTGCTAG | 0.014 |
| CACTGCGC | -0.0286 |
| CAACCGCC | -0.23 |

| Sequence | PBM E-score |
| --- | --- |
| AATAATTG | 0.0365 |
| ACTAATAT | 0.302 |
| ATGCATCG | 0.114 |
| GGCGCAGA | 0.00055 |
| ATGCCTTC | -0.162 |
| AACGATAG | 0.0593 |
| ACCGCCGA | -0.0944 |
| TTAAGCAA | -0.0269 |
| CGCGCACG | 0.0231 |
| AATTTATA | 0.241 |
| CGTATTAA | 0.0596 |
| GCTTAGCC | -0.148 |
| AAACGAAA | 0.287 |
| ACACCAAA | 0.254 |
| ATCAGCAC | 0.0147 |
| CCGACAAG | -0.0166 |
| AAGCAGAG | -0.111 |
| ACCGGAAA | 0.135 |
| CCGGTCCG | -0.104 |
| GATCCGTA | -0.0959 |
| CCTCCATA | -0.254 |
| ATGACAAA | 0.414 |
| ATATCAAG | 0.251 |
| GAACATAC | 0.0334 |
| TAACTTAA | 0.259 |

| Sequence | PBM E-score |
| --- | --- |
| CGACTAAG | -0.00537 |
| CCCCTAAC | -0.15 |
| CATTACTC | 0.0943 |
| AATTGATC | -0.0161 |
| GACAAAGA | 0.276 |
| GCTTACCC | 0.034 |
| ACAGACAG | 0.0659 |
| CACCCGCC | 0.0605 |
| ATATTTGC | 0.306 |
| GACTAGTA | -0.117 |
| GGGCCTTA | -0.0621 |
| GTATCATA | 0.288 |
| ACAAGAAC | 0.251 |
| CATAATTA | 0.279 |
| CACGAGCC | -0.209 |
| AATTCCAG | 0.257 |
| CGCCCAGC | 0.0197 |
| CTTCTGAA | 0.0469 |
| CGCGCGTA | 0.152 |
| GATTAACC | 0.02 |
| TACTTATA | 0.0796 |
| CGCGCAGC | 0.103 |
| ATAAATAG | 0.121 |
